# Assay results published in PubChem BioAssay.
# Calls of active or inactive are those of the source. The rule behind the calls is not given here.
# Target: Pantothenate synthetase (Mycobacterium tuberculosis (strain ATCC 25618 / H37Rv)) (UniProt P9WIL5)
# Experiment: Recombinant Mtb pantothenate synthetase (PanC) inhibitors, coupled enzyme, confirmatory (AID 375);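 note: 0% = full reaction with vehicle and 100% = no enzyme background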
# Settings: coupled enzyme assay; at 10 µM, stronger effect = higher value
# Chain of Pantothenate synthetase (Mycobacterium tuberculosis (strain ATCC 25618 / H37Rv)) (P9WIL5 whole entry, looked up): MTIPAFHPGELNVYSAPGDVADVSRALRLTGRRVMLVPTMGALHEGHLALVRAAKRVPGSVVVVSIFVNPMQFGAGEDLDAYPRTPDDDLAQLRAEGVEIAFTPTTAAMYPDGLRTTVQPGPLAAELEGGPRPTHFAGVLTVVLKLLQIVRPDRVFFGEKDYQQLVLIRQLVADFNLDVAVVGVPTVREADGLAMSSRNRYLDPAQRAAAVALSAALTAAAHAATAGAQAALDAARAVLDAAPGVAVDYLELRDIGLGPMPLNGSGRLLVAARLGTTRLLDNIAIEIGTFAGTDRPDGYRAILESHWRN
row,Structure (SMILES),inhibition
1,O=C(C1CCCCC1)N1CC(=O)N2CCc3ccccc3C2C1 (stereo not given),3% (inactive)
2,Nc1nc(Nc2cccc3ccccc23)nc(C2CCCC2=O)n1 (stereo not given),5% (inactive)
3,O=C(NC1CCCCCC1)c1cc(S(=O)(=O)N2CCC3(CC2)OCCO3)ccc1F,5% (inactive)
4,CN(C)c1ccc(CNCCC2(O)CCOC(C)(C)C2)cc1 (stereo not given),2% (inactive)
5,O=S(=O)(c1ccc(F)cc1)N1CCC(N2CCCC2)CC1,0% (inactive)
6,CC(=O)Oc1cccc(/C=c2\sc3nc(-c4ccco4)nn3c2=O)c1,8% (inactive)
7,O=C(O)C1CCCN(S(=O)(=O)c2ccc(Cl)s2)C1 (stereo not given),2% (inactive)
8,Cc1cc(NC(=O)COc2cccc(Oc3ccccc3)c2)no1,8% (inactive)
9,CCN(C(=O)c1cc2cc3ccc(C)cc3nc2o1)c1ccc(OC)cc1,6% (inactive)
10,C(=N\n1cnnc1)/c1cccnc1,0% (inactive)
11,O=C(Nc1ccccc1)N(CCN1CCOCC1)Cc1ccccc1F,0% (inactive)
12,Fc1ccc(-c2cnc[nH]2)cc1,0% (inactive)
13,c1ccc2c(c1)CC(N1CCCCC1)c1ccccc1N2 (stereo not given),0% (inactive)
14,Cc1ccc(S(=O)(=O)c2nc(-c3ccco3)oc2SCC(=O)NCC2CCCO2)cc1 (stereo not given),0% (inactive)
15,CCOC(=O)c1cc2sc(C)cc2n1CC(=O)Nc1cccc(C)c1C,0% (inactive)
16,O=C1CCCN1CCCNc1ncnc2c1[nH]c1ccc(Cl)cc12,9% (inactive)
17,COc1ccc(S(=O)(=O)NCCSCc2ccco2)cc1Cl,0% (inactive)
18,COc1ccccc1NC(=O)CSc1nnnn1-c1ccc2c(c1)OCO2,0% (inactive)
19,CCOC(=O)c1sc(NC(=O)CNC(=O)Cn2cnc3sc(C)c(C)c3c2=O)nc1C,0% (inactive)
20,CCOC(=O)c1sc(NC(=O)CSc2ncn(-c3ccccc3)n2)nc1C,3% (inactive)

row,Structure (SMILES),inhibition
1,O=C(NCc1ccco1)c1c2c(nc3ccccc13)CCC2,0% (inactive)
2,CCCCn1c2c(c3ccccc31)CCc1nonc1-2,1% (inactive)
3,Cc1cc(C)c2nc(C(F)(F)F)nc(NCCCN3CCCC3=O)c2c1,0% (inactive)
4,COc1ccc(N2CCN(C(=O)COc3ccc4ccccc4c3)CC2)cc1,2% (inactive)
5,COC(=O)C1C2C=CC3(CN(CC4CCCO4)C(=O)C13)O2 (stereo not given),0% (inactive)
6,CCOc1ccccc1N1CCN(S(=O)(=O)c2cccc3nsnc23)CC1,0% (inactive)
7,CCCn1c(=O)c2ccccc2n2c(SCc3cc(=O)n4ccsc4n3)nnc12,0% (inactive)
8,CCOc1ccccc1NC(=O)C1CCCN(S(=O)(=O)c2cccc3cccnc23)C1 (stereo not given),6% (inactive)
9,Cc1cc(C)nc(N2CCCC(C(=O)Nc3nc4ccc(S(C)(=O)=O)cc4s3)C2)n1 (stereo not given),4% (inactive)
10,CCNC(=O)CC1C(=O)N(c2ccccc2)C(=O)N1CCC(C)C (stereo not given),0% (inactive)
11,CC(=O)c1ccc(-c2nc3ccccc3n2C)o1,0% (inactive)
12,CCCCOc1ccc(CSc2n[nH]c(C)n2)cc1,0% (inactive)
13,COc1cccc(S(=O)(=O)Nc2cccnc2)c1,10% (inactive)
14,CC1CCc2c(sc(N)c2C(N)=O)C1 (stereo not given),0% (inactive)
15,Cc1ccc(C(=O)NCc2ccc3c(c2)OCO3)cc1S(=O)(=O)N1CCCCC1,0% (inactive)
16,CCCc1nn(CCc2ccccn2)c(N)c1CC,6% (inactive)
17,Cc1ccc(NC(=O)CSc2nnc(-c3ccccn3)n2C)cc1,1% (inactive)
18,COC(=O)Cn1c(=O)c2c(nc3n2CC(C)CN3c2ccc(C)c(C)c2)n(C)c1=O (stereo not given),4% (inactive)
19,O=C(NC1CCCc2ccccc21)C1CCN(S(=O)(=O)c2cnc[nH]2)CC1 (stereo not given),2% (inactive)
20,NC(=O)c1c(-c2ccccc2)oc2ccc(O)cc12,0% (inactive)
